The test system of assay [1] is CRL-7250. As to the kind of experiment: Cytotoxic Profiling of Annotated Libraries Using Quantitative High-Throughput Screening (AID 1296008). Note: nearly all actives have a fitted effect of over 60% in size. The settings on record: Five cell lines viability, CellTiter-Glo ATP luminescence, 48-72 h; max response: active compounds read low. The method in brief:
(§1)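 Cells exposed to compounds for 48 or 72 hr at 37 degrees Celsius. Viability read as ATP-coupled luminescence with CellTiter-Glo after 10 min at room temperature.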
A general note: In ATP-based viability assays light output follows the ATP content of the culture.

Assay [2] concerns HEK293. Described as above. The settings on record: Five cell lines viability, CellTiter-Glo ATP luminescence, 48-72 h; max response: active compounds read low. The method in brief:
as §1

Each structure is given as a SMILES string. Records with an inconclusive call do not appear. A number with no mark means an inactive call. The source made the active and inactive calls. Calls come from the whole dose curve; as a rule, active = well fitted inhibition curve with a large enough effect; inconclusive = small, poorly fitted or top-dose-only effect; inactive = flat fitted curve, though single readings scatter.
% is set by controls: 0 for no effect and ±100 for the full control effect; potency is the fitted concentration of half-maximal effect.

As to `NC1CCCCN(c2c(F)cc3c(=O)c(C(=O)O)cn(C4CC4)c3c2Cl)C1` (stereo unspecified), the max response in assay [1] is 3.42%; in assay [2] it was -12.1%.
On to `COc1ccc2nc(S(=O)(=O)Cc3ncc(C)c(OC)c3C)[nH]c2c1`, for which, in assay [1], the max response is -21.3%. Besides, in assay [2], the Potency is 16.4 µM (active).
As for `CC(=O)O[C@@H]1[C@H](O[C@@H]2O[C@@H](CO)[C@H](O)[C@H]2O)[C@@H](O[C@@H]2O[C@@H](C)[C@H](O[C@@H]3OC[C@@H](O)[C@H](O)[C@H]3O)[C@@H](O)[C@H]2O)[C@H](OC(=O)[C@]23CCC(C)(C)C[C@H]2C2=CCC4[C@@]5(C)CC[C@H](O[C@@H]6O[C@H](C(=O)O)[C@@H](O)[C@H](O)[C@H]6O[C@@H]6O[C@H](CO)[C@H](O)[C@H](O)[C@H]6O)[C@@](C)(C=O)C5CC[C@@]4(C)[C@]2(C)CC3)O[C@@H]1C` (stereo partly specified), the compound was called inactive in assay [1]. Also, the max response in assay [2] was -1.69%.
As for `C=C(C)C1CC[C@]2(C(=O)O)CC[C@]3(C(=O)O)[C@H](CCC4[C@@]5(C)CC[C@H](O)C(C)(C)C5CC[C@]43C)C12` (stereo partly specified), the figures for the max response in assay [1] and in assay [2] were -0.813% and -5.51%, respectively.
For `OC[C@H]1O[C@@H](O[C@H]2[C@H](OCc3ccccc3)O[C@H](CO[C@@H]3OC[C@@H](O)[C@H](O)[C@H]3O)[C@@H](O)[C@@H]2O)[C@H](O)[C@@H](O)[C@@H]1O` the same measures were -6.77% and 0.36%.
For `CC(=O)C12OC(C)(C)OC1CC1C3CCC4=CC(=O)C=CC4(C)C3(F)C(O)CC12C` (stereo unspecified) the same measures were -7.35% and -19.2%.
`COC1/C=C/C(C)(O)C(SCC(N)C(=O)O)CC(=O)OC(C)C(C)CC/C=C/1C` (stereo unspecified): in assay [1], the max response was 1.64%. For the same compound, the call in assay [2] was inactive.
On to `C=C1[C@H](OC(C)=O)[C@H]2[C@@H](OC(C)=O)[C@](C)(OC(C)=O)C[C@]2(OC(C)=O)C(=O)[C@H](C)/C=C/C(C)(C)C(=O)[C@H](OC(=O)C(C)CC)[C@H]1OC(C)=O` (stereo partly specified), for which the max response in assay [1] was -1.41%; in assay [2] it was 1.43%.
As to `O=C(O)c1cn(C2CC2)c2cc(N3C[C@@H]4C[C@H]3CN4)c(F)cc2c1=O`, the results for the max response in assay [1] and in assay [2] were -3.63% and -1.22%, respectively.
For `CC1(C)CCCC2(C)C=C(C(=O)O)C(O)CC12` (stereo unspecified), in assay [1], the compound was classed as inactive. In assay [2], the max response was -6.67%.
In the case of `COc1cc2nc(N3CCCC3)nc(NCCCCCN3CCCC3)c2cc1OC`, the results for the Potency in assay [1] and in assay [2] were 20600 nM (active) and 4.61 µM (active), respectively.
Take `CC1(C)CCC2(C(=O)OC3OCC(O)C(O)C3O)CCC3(C)C(=CCC4C5(C)CC(O)C(OC6OC(COC7OCC(O)C(O)C7O)C(O)C(O)C6O)C(C)(C)C5CCC43C)C2C1` (stereo unspecified): the max response was 1.81% in assay [1] and -7.77% in assay [2].
For `CC(=O)O[C@@H]1[C@@H](CO)O[C@@](CO)(O[C@H]2O[C@H](COC(=O)/C=C/c3ccccc3)[C@@H](O)[C@H](O)[C@H]2O)[C@H]1O` the same measures were -0.112% and 0.799%.
As to `C#CCN(Cc1cc2c(=O)n(C)c(CN3CCN(C)CC3)nc2cc1Cl)c1ccc(C(=O)NCc2cccnc2)cc1`, the Potency in assay [1] is 8.2 nM (active). Also, the max response in assay [2] is -130%.
Consider `O=C(O)c1ccccc1NC(=O)N1CCC(c2ccccc2C(F)(F)F)CC1`, for which the compound was called inactive in assay [1] and in assay [2].
As to `COc1ccc(-c2c(-c3cc(C(=O)O)ccn3)ncn2C)cc1`, the figures for the max response in assay [1] and in assay [2] were 4.8% and -1.7%, respectively.
Regarding `CNC(=O)c1ccccc1Nc1nc(Nc2ccc(N3CCNCC3)cc2)ncc1Cl`, the Potency in assay [1] was 92 nM (active); in assay [2] it was 0.0651 µM (active).
As to `C=C(C(=O)OC)C1C(O)CC2(C)C(O)CCC(=O)C2C1O` (stereo unspecified), the max response was -16.1% in assay [1] and -7.45% in assay [2].

Source of the values: PubChem BioAssay (NCATS).
